Source: PubChem BioAssay (NCI)
The panel holds about 83,000 compounds, 20% with a hit somewhere; the sample as a whole holds those more often.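 Step 1: grow cells in 96-well plates. Step 2: add test compound at a single concentration. Step 3: incubate 48 h. Step 4: record percent growth.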 A number with no mark means an inactive call. Active and inactive are the calls of the source. Rule for the calls: active = growth percent below 10; inactive = the rest.

tested on: HL-60(TB) leukemia; test: NCI-60 one-dose screen, 48 h (100 = growth as untreated, 0 = no growth, -100 = all killed); settings: 10 µM unless noted

SMILES | growth
Fc1ccc2nc(-c3nc(-c4ccccc4)n4ccccc34)[nH]c2c1 | 67.6%
CCOC(=O)CSc1nc(-c2cc(OC)ccc2OC)cc(-c2ccc(OC)cc2)c1C#N | 98.5%
Nc1ccccc1NC(=O)c1ccc(CSc2nc(N3CCOCC3)c3cccn3n2)cc1 | -19.4% (active)
CN(C)CC(O)c1ccc(/C=C/c2ccc(Cl)cc2)cc1 (stereo not given) | -43.6% (active)
Cc1ccc2sc3c(NCCN)nc4ccccc4c3c(=O)c2c1 | 53.3%
C[N+](C)=c1ccc2nc3c(cc(NCCCNc4cc5oc6cc(=[N+](C)C)ccc-6nc5c5ccccc45)c4ccccc43)oc-2c1 | -7.2% (active)
COc1cc2cc(Oc3ccc(NC(=O)Nc4ccc(Cl)c(C(F)(F)F)c4)cc3)c(C)nc2cc1OC | -40.6% (active)
CCN1C(=O)N(CC)C2C1NN=c1s/c(=C3\C(=O)N(C4CCCC4)c4ccccc43)c(=O)n12 (stereo not given) | -44.5% (active)
CCOC(=O)c1c(C)nc2ccccc2c1/C=C/c1cccs1 | 87.3%
COc1cc2nc(-c3ccc(Cl)cc3)cc(OCCCN3CCCCC3)c2cc1OC | 29.6%
O=C(CCc1nc2sc3c(c2c(=O)[nH]1)CCC3)NCc1cn(-c2ccccc2)nc1-c1ccccc1 | 98.7%
CCCC(OC(C)=O)c1ccc2c(c1)OCO2 (stereo not given) | 98.7%
CCN1C(=O)N(c2ccccc2)C2NC(=S)N(/N=C/C=C/c3ccccc3)C21 (stereo not given) | -26.4% (active)
O=c1[nH]c2c(ccc3cnccc32)c2c1CCC2 | 13.4%
CSc1nnc2c(=O)n(C)c(=O)n(C)c2n1 | 161%
COc1ccc(C(=O)COc2cccc(/C=C3\CSc4ccc(C)cc4C3=O)c2)cc1 | 45.6%
O=C(COCc1c(-c2ccccc2)no[n+]1[O-])Nc1nc(-c2ccc(Cl)cc2)cs1 | 119%
COC(=O)Nc1nc2ccc(C(=O)c3ccc(N(C)C4COC4)cc3)cc2[nH]1 | -28.8% (active)
COc1cc2c(c(OC)c1OC)C(=O)CC(c1cccc(C(=O)Nc3ccc(Br)cc3)c1)O2 (stereo not given) | 13.8%
CSC1=Nc2c(c(C)c(-c3ccccc3)n2CCCCl)C2=NC(=O)CN12 | 27.4%

SMILES | growth
CCN1CCN(c2nc(C)cc(N(CCCNc3ccnc4cc(Cl)ccc34)Cc3ccco3)n2)CC1 | 37.5%
CS(=O)(=O)c1ccc(C(=O)Nc2ccc(Cl)c(-c3ccccn3)c2)c(Cl)c1 | 14.2%
Cc1ccc(S(=O)(=O)Oc2ccc(NC(=O)c3ccc(Cl)cc3)cc2)cc1 | 89.2%
CCSc1nc2ccccc2o1 | 97.5%
CN(C)c1cc(NN=C(c2ccc(O)cc2)c2ccc(O)cc2)c([N+](=O)[O-])cc1[N+](=O)[O-] | 127%
COc1cc2c(cc1-c1c(C)noc1C)ncc1nc(C3CC3)n([C@H](C)COC(F)F)c12 | 31%
O=C(c1ccccc1)c1c(/C=C/c2ccccc2)nc2ccccc2c1/C=C/c1ccc(Br)cc1 | 112%
Cc1cc(-c2ccc(N=Nc3c(S(=O)(=O)O)cc4cc(S(=O)(=O)O)cc(N)c4c3O)c(C)c2)ccc1N=Nc1cc(S(=O)(=O)O)c2ccccc2c1O | 98.7%
Cc1c(Cl)cccc1NC(=O)c1sc2nc3c(cc2c1N)CCCCCC3 | -15.9% (active)
COc1nc2c(c(=O)n1C)CN(c1ccccc1)C(=O)C(C)N2 (stereo not given) | 94%
CN1CCN(Cc2ccc(NC(=O)c3cncc(C#Cc4ncc5ccccn45)c3)cc2C(F)(F)F)CC1 | -3.92% (active)
O=C1c2ccccc2-c2c1c1c(NCCCO)nc3ccccc3c1n2Cc1ccccc1 | 48.9%
Cc1cc(N(CCCNc2ccnc3cc(Cl)ccc23)Cc2ccco2)nc(N2CCN(C)CC2)n1 | 38%
COc1cc(/C=C2\CCC/C(=C\c3cc(CN4CCOCC4)c(O)c(OC)c3)C2=O)cc(CN2CCOCC2)c1O | 4.24% (active)
N#Cc1c(C#N)c(SSc2c(C#N)c(C#N)c(N)n2-c2ccccc2)n(-c2ccccc2)c1N | 99.2%
Cc1ccc(C(=O)COc2cccc(/C=C3\Oc4ccccc4C3=O)c2)cc1 | 78.7%
CCCCN1CCCCn2c1nc1c2c(=O)n(C)c(=O)n1C | 108%
Nc1nc(N)c(-c2ccc(Cl)c(Cl)c2)c(CBr)n1 | 59.5%
CCOC(=O)c1c(C)nc2c(c1N)/C(=C/c1ccccn1)C(=O)N2Cc1ccccc1 | -5.96% (active)
C/C(=N\NC(=O)Cn1c(-c2ccc(S(C)(=O)=O)cc2)nc2cc(Cl)ccc21)c1ccc(Cl)cc1 | 88.2%
